Reference: the supplement of paper PMC9694430
Counter-ions that a name gives are not always drawn.

Key:
Assay in all cases: thermal shift delta Tm vs DMSO control; higher = stronger stabilization (binding)
Settings in all cases: 12.5 µM; protein concentration 2 µM
LOC_OS01G01410-cb001 = tested on: LOC_OS01G01410-cb001
Method in brief: (§1)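 Compounds dissolved in DMSO were added to purified rice kinase domain constructs, which had been expressed in E. coli, for differential scanning fluorimetry. Each well held 19.5 μl of 2 μM kinase in 100 mM potassium phosphate pH 7.5, 150 mM NaCl, 10% glycerol and 5 × SYPRO Orange. Fluorescence was followed from 25°C to 95°C at a rate of 0.05°C/s. Shifts in Boltzmann-fitted melting temperature are triplicate means relative to DMSO-only protein.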

LOC_OS01G02750-cb003 = tested on: LOC_OS01G02750-cb003
Method in brief: as §1

LOC_OS01G10900-cb004 = tested on: LOC_OS01G10900-cb004
Method in brief: as §1

LOC_OS01G13800-cb001 = tested on: LOC_OS01G13800-cb001
Method in brief: as §1

LOC_OS01G14860-cb001 = tested on: LOC_OS01G14860-cb001
Method in brief: as §1

LOC_OS01G21960-cb002 = tested on: LOC_OS01G21960-cb002
Method in brief: as §1

LOC_OS01G39600-cb002 = tested on: LOC_OS01G39600-cb002
Method in brief: as §1

LOC_OS01G48390-cb002 = tested on: LOC_OS01G48390-cb002
Method in brief: as §1

LOC_OS01G51400-cb002 = tested on: LOC_OS01G51400-cb002
Method in brief: as §1

LOC_OS01G52050-cb004 = tested on: T1, LOC_OS01G52050-cb004
T1 sequence (whole entry): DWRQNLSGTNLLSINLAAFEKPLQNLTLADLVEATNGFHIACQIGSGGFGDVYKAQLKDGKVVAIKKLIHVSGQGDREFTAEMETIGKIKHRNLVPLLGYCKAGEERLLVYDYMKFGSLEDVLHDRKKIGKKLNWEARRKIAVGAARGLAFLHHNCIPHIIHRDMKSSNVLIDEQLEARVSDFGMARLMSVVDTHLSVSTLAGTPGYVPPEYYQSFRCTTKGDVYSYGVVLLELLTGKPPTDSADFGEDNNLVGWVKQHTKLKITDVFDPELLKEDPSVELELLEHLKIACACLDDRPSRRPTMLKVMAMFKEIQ
Method in brief: as §1

Row | Compound | thermal shift delta Tm (LOC_OS01G01410-cb001) [°C] | thermal shift delta Tm (LOC_OS01G02750-cb003) [°C] | thermal shift delta Tm (LOC_OS01G10900-cb004) [°C] | thermal shift delta Tm (LOC_OS01G13800-cb001) [°C] | thermal shift delta Tm (LOC_OS01G14860-cb001) [°C] | thermal shift delta Tm (LOC_OS01G21960-cb002) [°C] | thermal shift delta Tm (LOC_OS01G39600-cb002) [°C] | thermal shift delta Tm (LOC_OS01G48390-cb002) [°C] | thermal shift delta Tm (LOC_OS01G51400-cb002) [°C] | thermal shift delta Tm (LOC_OS01G52050-cb004) [°C]
1 | Cc1ccc(NC(=O)c2cccc(C(C)(C)C#N)c2)cc1Nc1ccc2ncn(C)c(=O)c2c1 | 0.91 | 0.97 | 0.69 | 0.2 | 0.47 | 0.52 | 0.04 | 1.13 | 0.61 | 0.4
2 | CN1CCN(Cc2ccc(-c3cnc4[nH]cc(-c5ccc6[nH]ccc6c5)c4c3)cc2)CC1 | 3.79 | 5.34 | 4.45 | -0.19 | 4.87 | 4.44 | 9 | 3.1 | 0.11 | 9.93
3 | O=C(c1ccc(F)c(F)c1Nc1ccc(I)cc1F)N1CC(O)([C@@H]2CCCCN2)C1 [Cobimetinib (GDC-0973, RG7420)] | 0.62 | 1.67 | 0.3 | 0.01 | 0.39 | 0.36 | -0.03 | 0.12 | 0.29 | 0.44
4 | COc1cc2nccc(Oc3ccc(NC(=O)c4cn(C(C)C)c(=O)n(-c5ccc(F)cc5)c4=O)cc3F)c2cc1OC | 0.17 | 1.65 | -0.15 | 0.61 | 0.98 | 0.2 | 0.41 | 0.32 | 0.13 | 4.45
5 | CC(C)c1cnn2c(NCc3ccccc3)cc(NCCCCCCN)nc12 | 0.34 | 0.13 | 0.11 | -0.23 | 0.11 | 0.56 | -0.29 | 0.09 | -0.21 | 0.18
6 | Cc1nc2c(-c3cnc(N)nc3)nc(N3CCOCC3)nc2n1C(C)C | 0.02 | 0.81 | 0.35 | 0.04 | -0.18 | 0.83 | 1.29 | 0.44 | 0.69 | –
7 | N#C/C(=C\c1ccc(O)c(O)c1)C(=O)NCc1ccccc1 [AG-490 (Tyrphostin B42)] | 2.63 | 17.9 | 0.93 | 1.74 | 1.27 | 1.78 | -0.2 | 1.08 | 0.47 | 0.46
8 | Cc1cc(C(C)Nc2ccccc2)c2nc(N3CCOCC3)cc(=O)n2c1 (stereo not drawn) | 1.33 | -0.12 | 0.5 | 0.23 | 1.25 | 0.01 | 0.8 | 1.36 | 0.16 | 0.56
9 | CNC(=O)c1cc(Oc2ccc(NC(=O)Nc3cc(C(C)(C)C)nn3-c3ccc4ncccc4c3)c(F)c2)ccn1 [Rebastinib (DCC-2036)] | 1.21 | 0.84 | 0.98 | 0.38 | 7.66 | 1.31 | 0.57 | 1.3 | 0.47 | 1.95
10 | Cc1ccccc1-n1c(Cn2nc(-c3cccc(O)c3)c3c(N)ncnc32)nc2cccc(C)c2c1=O | 0.31 | 0.33 | 0.02 | -0.2 | -0.04 | 0.03 | -0.15 | 0.39 | 0.33 | –
11 | Cc1[nH]c(/C=C2\C(=O)Nc3ccc(S(=O)(=O)N(C)c4cccc(Cl)c4)cc32)c(C)c1C(=O)N1CCN(C)CC1 | 1.44 | 2.62 | 0.43 | 0.07 | 0.57 | 0.44 | -0.1 | 0.18 | 0.14 | 1.01
12 | O=C(Nc1cccc(Nc2ncc(Br)c(NCCc3cnc[nH]3)n2)c1)N1CCCC1 | 5.28 | 2.32 | 0.86 | 0.31 | 4.24 | 3.16 | 7.21 | 4.8 | 1.21 | 11.9
13 | CCOC(=O)c1cnc2ccc(-c3cncc(NS(=O)(=O)c4ccccc4)c3)cn12 | 1.19 | 2.3 | 1.17 | 0.29 | 0.13 | 1.06 | 0.33 | 0.35 | 0.6 | 0.54
14 | Cc1nc2ccc(-n3ncc(C(=O)c4cc5ccccc5[nH]4)c3N)cc2[nH]1 | 0.79 | 1.12 | 0.9 | 0 | 0.41 | -0.17 | 0.82 | 1.08 | 0.05 | 1.9
15 | C[C@H]1CNCCCN1S(=O)(=O)c1cccc2cncc(F)c12 [Ripasudil (K-115) hydrochloride dihydrate] | 0.29 | 1.34 | 0.28 | 1.05 | 0.24 | 0.88 | 0.39 | 0.68 | 0.21 | 0.63
16 | CCOc1cc(C(=O)N2CCC(N3CCN(C)CC3)CC2)ccc1Nc1ncc2c(n1)N(C1CCCC1)c1ccccc1C(=O)N2C | 0.26 | 0.37 | 0.01 | -0.42 | 0 | 0.3 | -0.95 | 0 | -0.1 | -0.46
17 | COc1cc2ncnc(Oc3ccc(CC(=O)Nc4cnn(C(C)C)c4)cc3)c2cc1OC | 0.27 | 0 | 0.09 | -0.43 | 0.03 | 0.08 | -1.25 | 0.97 | 0.22 | -0.1
18 | CC(C)(C)S(=O)(=O)c1ccc2nccc(Nc3n[nH]c4ccc(F)cc34)c2c1 | 0.34 | 1.74 | 0.48 | -0.44 | 0.3 | 0.28 | 1.01 | 1.31 | 0.33 | 0.16
19 | CO[C@H]1CC[C@H](N2C(=O)CNc3ncc(-c4ccc(C(C)(C)O)nc4)nc32)CC1 | 0.1 | -0.2 | -0.9 | 0.15 | 0.82 | 1.01 | -1.7 | -0.27 | 0.12 | -1.81
20 | Cc1ccc(Nc2nccc(N(C)c3ccc4c(C)n(C)nc4c3)n2)cc1S(N)(=O)=O [Pazopanib] | 2.16 | 0.45 | 1.67 | -0.48 | 0.04 | 0.56 | 1.25 | 4.34 | 0.23 | 0.91
